Compounds without any hit were thinned out: in the full panel of roughly 83,000, 20% have a hit.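 Each cell line was grown in a 96-well plate and treated with one concentration of compound for 48 hours. Values below 10 were considered active.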 Active and inactive are the calls of the source.

The values that follow come from PubChem BioAssay (NCI).

For this assay, the system named is ACHN renal. The assay can be described thus: NCI-60 one-dose screen, 48 h (100 = growth as untreated, 0 = no growth, -100 = all killed). The note with it: 10 µM unless noted. The protocol: Growth inhibition of the ACHN human tumor cell line is measured as a screen for anti-cancer activity. Cells are grown in 96 well plates and exposed to the test compound for 48 hours. Compounds are tested at a single concentration, which is 10^-5 M for most compounds. The reported endpoint is percent growth (GI% or GIPRCNT), where numbers from 0 - 100% represent growth inhibition, and numbers from -100% - 0 represent cell death. For example, a value of 40 represents 60% growth inhibition. A value of 0 means no net growth occurred over the course of the experiment. A value of -40 indicates 40% of cells at the beginning of the experiment died by the end of the experiment. A value of -100 means all cells are dead at the end of the experiment.
NCI-60 Human Tumor Cell Lines Screen was performed using the standard one-dose NCI protocol, which is described in more detail at https://dtp.cancer.gov/discovery_development/nci-60/default.htm.
Compounds with GIPRCNT values below 10 were considered active. Activity score was based on GIPRCNT using the following formula: […]
Score is 0 for GIPRCNT values of 100 or above, 50 for GIPRCNT values of 0, and 100 for GIPRCNT values of -100.
As for `CS(=O)(=O)Nc1cc(-c2ccc3ncc(C#N)c(Nc4ccc(F)c(Cl)c4)c3c2)cnc1Cl`, the growth is 10.2% (inactive). As for `COc1ccc(-c2nn(-c3ccccc3)cc2/C=C/C(=O)NNC(=O)Nc2ccc(C)cc2)cc1`, the growth was 102% (inactive). Regarding `C#CC#CC#CC#CC#CC#CC#CC#CC[C@@H]1OC[C@@H](COC(=O)O[C@@H](C(=O)O[C@H]2C[C@@]3(O)[C@@H](OC(=O)c4ccccc4)[C@@H]4[C@]5(OC(C)=O)CO[C@@H]5C[C@H](O)[C@@]4(C)C(=O)[C@H](OC(C)=O)C(=C2C)C3(C)C)[C@@H](NC(=O)c2ccccc2)c2ccccc2)O1`, the growth is 26.5% (inactive). For the compound `O=C(/C=C/c1ccc(Cl)cc1)c1cccc(OCCCOc2cccc(C(=O)/C=C/c3ccc(Cl)cc3)c2)c1`, the growth is 99.6% (inactive). For the compound `C=CC(=O)Nc1ccc(Nc2nccc(-c3ccc(N4CCCC4)c(C#N)c3)n2)cc1`, the growth was 19.6% (inactive). Turning to `COc1ccc2cc(-c3ccnc4c(N=Nc5ccc(Cl)cc5)c(N)nn34)ccc2c1`, the growth is 100% (inactive). As for `COc1ccc(CCN2C(=O)/C(=C/c3ccc(C4Oc5ccccc5C5CC(c6ccccc6)=NN54)cc3)SC2=S)cc1` (stereo not given), the figure is 102% (inactive). As for `C=CN(C(=O)N1CCN(c2cc3c(cc2F)c(=O)c(C(=O)O)cn3C2CC2)CC1)c1nc(-c2ccc(OC)cc2)cs1`, the figure is 23.6% (inactive); as for `COc1cc(-c2nc3sccn3c2-c2ccnc(NCCNS(=O)(=O)c3ccc(Cl)cc3)n2)ccc1F`, 20.4% (inactive). For the compound `Cc1cccc(-c2nc(Nc3ccc4ncsc4c3)c3ccccc3n2)n1`, the growth was 91.9% (inactive).

`C=C1CC[C@@H]2C(C)(C)[C@@H](O)CC[C@@]2(C)[C@@H]1COc1ccc2ccc(=O)oc2c1`: the growth is 80.1% (inactive). As for `COc1ccc(/C=C2\COc3ccc(O)cc3C2=O)cc1`, the figure is 98.9% (inactive); as for `COc1ccc(C(=O)Cn2c(C(=O)c3ccc(OC)cc3)nc3ccccc32)cc1`, 43.8% (inactive). With `O=C1/C(=C\c2cccc3nccnc23)SC(=S)N1CCc1ccc(O)cc1`, the growth was 97.3% (inactive). As to `Cc1ccc(C(=O)Nc2cccc(C#Cc3cccc4[nH]nc(N)c34)c2)cc1C(F)(F)F`, the growth is 44.7% (inactive).

Take `COc1cccc(C(=O)NNc2nc(Cl)nc(Cl)n2)c1`: the growth is 101% (inactive). For `Cc1ccc2c(-c3nnc(N)s3)cc(=O)oc2c1C`, the growth is 103% (inactive). Turning to `COc1ccc2[nH]cc(-c3nc(-c4c[nH]c5c(Cl)nccc45)cs3)c2c1`, the growth was 16.1% (inactive). As for `CCN1CCN(C(=O)[C@]23CC[C@@H](C)[C@H](C)[C@@H]2C2=CC[C@@H]4[C@@]5(C)C/C(=C/c6cccnc6)C(=O)C(C)(C)[C@@H]5CC[C@@]4(C)[C@]2(C)CC3)CC1`, the figure is 20.7% (inactive); as for `Cn1cc(-c2csc(-c3c[nH]c4ccc(F)cc34)n2)c2ccnc(Cl)c21`, 51% (inactive); as for `CCOc1cccc(/C=N/NC(=O)c2cccc(Nc3ccnc(C(F)(F)F)c3)c2)c1O`, 24.4% (inactive). For the compound `COC(=O)c1c2c(c(C)[n+]([O-])c1C)C(=O)C(NCc1ccc(OC)cc1)=CC2=O`, the growth is 40.1% (inactive). With `Cc1cc(Nc2ccc(C(=O)N3CCCC3)cc2)nc(NCCCNc2ccnc3cc(Cl)ccc23)n1`, the growth is 99% (inactive). As to `COc1ccc(/C=C2\CN(C(=O)C(Cl)Cl)C/C(=C\c3ccc(OC)cc3)C2=O)cc1`, the growth is -58.3% (active). Consider `c1ccc(CCNc2c3ccccc3nc3ccccc23)cc1`, for which the growth was 21.6% (inactive). As for `O=C(Cc1cccc(OC(F)(F)F)c1)Nc1ccc(CCCCc2nnc(NC(=O)Cc3ccccn3)s2)nn1`, the figure is 70% (inactive); as for `CC1(C)CC[C@]23CC[C@]4(C)[C@H](CC[C@@H]5[C@@]6(C)C/C(=C/c7ccncc7)C(=O)C(C)(C)[C@@H]6CC[C@]54C)[C@H]2[C@H]1OC3`, 91% (inactive). In the case of `C=C1C(=O)O[C@H]2[C@H]1CC/C(COC(=O)/C=C\C(=O)NCc1ccc(Cn3c(=O)sn(CCCCC)c3=O)cc1)=C\CC[C@@]1(C)O[C@@H]21`, the growth was 46.9% (inactive).

Consider `FC(F)(F)c1ccc(Cn2cc(CSc3nc4ccccc4s3)nn2)cc1`, for which the growth is 101% (inactive). For the compound `CC(C)(C)n1cc(-c2ccnc(NCCCNS(=O)(=O)c3ccc(C(F)(F)F)cc3)c2)c(-c2cccc(F)c2)n1`, the growth was 85.7% (inactive). With `CN1CCN(C(=S)SCCCCOc2cc(=O)oc3ccccc23)CC1`, the growth is 92.9% (inactive). As for `Cn1ccc(=O)nc1`, the figure is -4.04% (active); as for `CC1(C)N=C(N)N=C(N)N1c1ccc(CCCCc2ccccc2)c(Cl)c1`, 18.8% (inactive); as for `Cc1ccc2nc(NC(=O)CSc3nc(-c4ccccc4)c(C#N)c4nnnn34)sc2c1`, 106% (inactive). Take `CCOC(=O)c1c(C)nc2ccccc2c1/C=C/c1cccs1`: the growth was 76.5% (inactive). For `COc1ccc(-c2ccc(-c3ccc(C(=N)N)nc3)s2)cc1Cl`, the growth is -96.2% (active). Take `C=C(C)[C@@H]1CCC[C@]2(C(=O)N3CCN(C)CC3)CC[C@]3(C)[C@@H](CC[C@@H]4[C@@]5(C)CC/C(=N\NC(=O)c6ccncc6)C(C)(C)[C@@H]5CC[C@]43C)[C@@H]12`: the growth is 88.3% (inactive).

In the case of `CC[N+]1(CC)CC[N+]2(CCCC(C)CC2)CC1` (stereo not given), the growth is 104% (inactive). As for `O=C1c2ccccc2C(=O)c2c1c(C(=O)NCc1ccccc1)c1ccccn21`, the figure is 103% (inactive). `C=C1C(=O)O[C@H]2[C@H]1CC/C(CNC(=O)c1c[nH]c3ccc(F)cc13)=C\CC[C@@]1(C)O[C@@H]21`: the growth is -18% (active).
